{
  "source": "PubChem BioAssay AID651692",
  "about": "(Broad Institute, 2012)",
  "note": "Potency and affinity values are given separately. Calls of active or inactive are those of the source.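 How the source made its calls: active means fitted half-maximal concentration for loss of cell signal no higher than twice the top valid tested concentration; inconclusive means flat curve at 30 to 70% inhibition, or poor fit; inactive means flat within 30%, signal rise, or potency above limit.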",
  "data": [
    {"test": "cytotoxicity toward MDA-MB-231 breast cancer cells – cell-based, CellTiter-Glo luminescence, cherry-pick, cytotoxicity control for RAD54 inhibitor project, dose response (AID 651692);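 further: 0% = median of sample compound wells and -100% = staurosporine control wells; more negative values mean stronger loss of viable cell signal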", "details": "MDA-MB-231 viability, 24 h; series mostly up to 26 µM; activity change, negative = growth inhibition: at the top concentration", "values": [
      {"smiles": "CN(C)CCCN(C(=O)c1ccc([N+](=O)[O-])o1)c1nc2cc3c(cc2s1)OCO3", "activity change, negative = growth inhibition": "10.8% (inactive)"},
      {"smiles": "CCCN(CCC)CCCNC(=O)c1cc2cc3ccc(OC)cc3nc2o1", "activity change, negative = growth inhibition": "2.73% (inactive)"},
      {"smiles": "Cc1ccc(-c2nc(NCCN3CCOCC3)c3ccccc3n2)cc1", "activity change, negative = growth inhibition": "1.18% (inactive)"},
      {"smiles": "CN(C)CCN(C(=O)CN1C(=O)c2ccccc2C1=O)c1nc2cc3c(cc2s1)OCCO3", "activity change, negative = growth inhibition": "-2.76% (inactive)"},
      {"smiles": "Cc1ccnc(Nc2nc(-c3sc(C)nc3C)cs2)c1", "activity change, negative = growth inhibition": "0.852% (inactive)"},
      {"smiles": "CC(=O)Nc1cc(-c2ccc(N3CCN(C)CC3)cc2)cn2c(-c3cccc(C(C)=O)c3)cnc12", "activity change, negative = growth inhibition": "-11% (inactive)"},
      {"smiles": "CCCN1CCN(CCCNC(=O)c2cc3c(=O)n(C)c4ccccc4c3n2C)CC1", "activity change, negative = growth inhibition": "-3.42% (inactive)"},
      {"smiles": "COC(=O)Nc1nnc(COc2ccccc2)s1", "activity change, negative = growth inhibition": "1.91% (inactive)"},
      {"smiles": "CN(C)CCN(C(=O)c1ccc2c(c1)OCCO2)c1nc2c(Cl)cccc2s1", "activity change, negative = growth inhibition": "3.6% (inactive)"},
      {"smiles": "COc1ccc(CCn2c(=N)c(C(=O)NCC3CCCO3)cc3c(=O)n4cccc(C)c4nc32)cc1OC", "note": "(configuration not stated)", "activity change, negative = growth inhibition": "-13.4% (inactive)"},
      {"smiles": "CN(C)CCCNc1nc2cc(-c3ccc(C(=O)N4CCN(C)CC4)cc3)sc2c(=O)n1C", "activity change, negative = growth inhibition": "4.25% (inactive)"},
      {"smiles": "COc1ccc(-c2cc3nc(NCCN4CCCC4)n(C)c(=O)c3s2)cc1OC", "activity change, negative = growth inhibition": "4.91% (inactive)"},
      {"smiles": "Cc1cc(C)c2c(N)c3ccccc3nc2n1", "activity change, negative = growth inhibition": "-22.3% (inactive)"},
      {"smiles": "COc1cccc(-c2cc(NC=O)c3ncc(-c4cccc(C(=O)NCCN(C)C)c4)n3c2)c1", "activity change, negative = growth inhibition": "-5.61% (inactive)"},
      {"smiles": "CC(=O)Nc1cc(-c2cccc(C(=O)NCCN(C)C)c2)cn2c(-c3ccc(S(C)(=O)=O)cc3)cnc12", "activity change, negative = growth inhibition": "-5.24% (inactive)"},
      {"smiles": "COc1ccc(-c2cc(NC=O)c3ncc(-c4cccc(C(=O)NCCN(C)C)c4)n3c2)cn1", "activity change, negative = growth inhibition": "-14% (inactive)"},
      {"smiles": "C=CCN1C(=O)C(C)(C)Nc2ccccc21", "activity change, negative = growth inhibition": "5.24% (inactive)"},
      {"smiles": "NC(=O)C1CCN(c2nc(-c3cccnc3)cs2)CC1", "activity change, negative = growth inhibition": "5.88% (inactive)"},
      {"smiles": "O=c1c2ccccc2oc2ccc(NCCCN3CCOCC3)cc12", "activity change, negative = growth inhibition": "9.85% (inactive)"},
      {"smiles": "CCOC(=O)c1cnc2c(Cl)cccc2c1NCCCN1CCOCC1", "activity change, negative = growth inhibition": "8.64% (inactive)"},
      {"smiles": "CCN(CC)CCNc1ccc(CO)c2oc3cc(Cl)ccc3c(=O)c12", "activity change, negative = growth inhibition": "-9.29% (inactive)"},
      {"smiles": "CC1CCCN(CCCNC(=O)c2cc3c(Cl)nc4ccccc4c3s2)C1", "note": "(configuration not stated)", "activity change, negative = growth inhibition": "-16.3% (inactive)"}
    ]}
  ]
}
